Screening data as filed in PubChem BioAssay.
CRFBP-R2 agonist: CRF-BP/CRF-R2 complex agonism. HEK293 CRF-R2/CRF-BP, calcium dye fluorescence (FLIPR); percent of saturating CRF peptide response. activation, % at 13.2 µM. actives 0.46% (n = 350,000);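 active means activation of at least 50%, plus an integration ratio under a set limit after plate pattern correction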;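 further: plate controls were neutral control wells without compound for no effect and CRF at EC100 for full effect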
Cardiac RTF inh: cardiac RTF calcium desensitization | P19429+P45379 | IANBD-labeled cardiac RTF, Ca2+ fluorescence | inhibition, % at 7.15 µM | actives 0.12% (n = 340,000) | AID 493244;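 active means inhibition above the mean inhibition of all tested compounds plus 3 SD, cut at about 17% in these data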;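 further: assay run at fixed EC70 calcium of 1.6 mM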
CRFR2-BP antag: blocks CRF-induced signaling of the CRF-BP/CRF-R2 complex. HEK293 CRF-R2/CRF-BP, CRF-induced calcium fluorescence. inhibition, % at 11.8 µM. actives 0.59% (n = 350,000). AID 588475;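 active means inhibition of the ligand-induced calcium signal above about 50% at the single tested concentration, limit read from the data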
RTF Ca sens act: increases calcium sensitivity of human cardiac regulated thin filaments. actives 0.24% (n = 340,000). IANBD-labeled TnC RTF fluorescence at EC20 calcium; 0% EC20 calcium, 100% full calcium. activation, % at 7.2 µM. P19429+P45379. AID 493008;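 active means activation above the mean over all tested compounds plus 3 SD, cut at about 30% in these data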;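 further: rise in fluorescence read as greater calcium sensitivity of cardiac thin filaments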
The depositor's hits bear a star; i = inactive; . = no result given; + = active, no number. Compounds with a hit are over-represented: about 1.3% of the library has one in this group of screens.

SMILES	CRFBP-R2 agonist	Cardiac RTF inh	CRFR2-BP antag	RTF Ca sens act
CC[C@@]1(O)C(=O)OCc2c1cc1n(c2=O)Cc2cc3c(CN(C)C)c(O)ccc3nc2-1	231*	-222	-242	221*
O=C(O)c1cccnc1Nc1cccc(C(F)(F)F)c1	2	-2	27	12
NS(=O)(=O)c1ccc(NCCCn2ccnc2)c([N+](=O)[O-])c1	-1	0	4	-3
Cc1ccc(CCC(=O)Nc2cc(Cl)ccc2Cl)o1	-1	-7	5	39*
O=C(O)CCCN1C(=O)/C(=C\c2ccccc2OCc2ccccc2)SC1=S	0	4	9	-3
CN(C)S(=O)(=O)c1ccc(Cl)c(C(=O)NC2CCCCCCC2)c1	-1	-6	-1	6
COC(CNc1ncnc2c1cnn2C)OC	1	-7	53*	3
CC(=O)[C@]1(O)Cc2c(O)c3c(c(O)c2[C@@H](O[C@H]2C[C@H](N)[C@H](O)[C@H](C)O2)C1)C(=O)c1ccccc1C3=O	212*	.	-196	.
O=C1CC(c2ccccc2)SC(N(c2ccccc2)c2ccccc2)=N1 (stereo not given)	-3	5	56*	-2
CN1C(=O)N(CC(=O)Nc2nccs2)C(=O)C12CCCCC2	0	7	-2	0
N#Cc1c2ccc(OCC(=O)NCc3ccco3)cc2n2ccccc12	2	-3	-1	3
Cc1cccc(C)c1NC(=S)N1CC(C)OC(C)C1 (stereo not given)	0	4	-11	6
CN1CCS/C1=C\C=C1/SC(=S)N(CC(=O)O)C1=O	107*	-315	-76	268*
O=S(=O)(NC(=NC1CCCCC1)c1ccccc1F)c1ccccc1	-1	12	7	-13
Cc1ncn(C23CC4CC(CC(C4)C2)C3)n1	7	-14	58*	18
Cc1ccc(C(=O)c2cc([N+](=O)[O-])ccc2N2CCCCC2)c(C)c1	133*	-5	-130	1
O=C(NCCc1cccnc1)C1CCC(=O)N(Cc2ccc(Cl)cc2)C1 (stereo not given)	1	2	104*	-4
O=Nc1c(O)n(Cc2c(Cl)cccc2Cl)c2ccccc12	163*	5	-9	-3
Cc1nn(-c2ccccc2)c(NC(=O)c2cccs2)c(-c2ccccc2Cl)c1=O	3	.	111*	.
O=C(O)c1ccc(-c2ccc(/C=c3/sc4nc5ccccc5n4c3=O)o2)cc1Cl	118*	-7	-86	5
O=C(c1ccc(C(=O)N2CCCc3ccccc32)s1)N1CCCc2ccccc21	0	-7	5	1
Cc1cc(O)c(C2=Nc3ccccc3SC(c3ccc(Cl)cc3)C2)c(=O)o1 (stereo not given)	0	-8	84*	7
Cc1ccc([C@H]2C(C(=O)O)=CC[C@@H](c3cccc(C)c3)N2S(=O)(=O)c2ccc(C)cc2)cc1	-1	-4	12	-5
O=C(CCS(=O)(=O)c1ccccc1)NNC(=O)CSc1ccccc1F	-1	-14	-10	2
Cc1cc(=O)c2cccc(Br)c2[nH]1	-3	-5	11	-2
SMILES	CRFBP-R2 agonist	Cardiac RTF inh	CRFR2-BP antag	RTF Ca sens act
O=C1/C(=C/c2cccc(F)c2)Oc2cc(O)ccc21	50	-43	-8	49*
O=C(CN1CCN(c2cccc(C(F)(F)F)c2)CC1)N(C1CCCC1)C1CCS(=O)(=O)C1 (stereo not given)	0	-8	-3	7
CN1CCN(/N=C/c2ccc(N(c3ccccc3)c3ccccc3)cc2)CC1	-1	6	-70	-5
COc1ccccc1NCC(=O)N/N=C/c1c(O)ccc2ccccc12	4	0	-29	-3
Cc1cc(N2O[C@]34C=C[C@]25C[C@@H](O)CC[C@]5(C)C3CC[C@]2(C)[C@@H]([C@H](C)/C=C/[C@H](C)C(C)C)CC[C@H]24)no1 (stereo not given in full)	1	-2	-11	-5
CCOc1ccc(CCNC(=O)c2nnc(CS(=O)(=O)c3ccccc3)o2)cc1OCC	-2	-7	-1	3
CC1=CC(=O)C(C(C)C)=C/C1=N/OS(=O)(=O)c1ccccc1	51*	-6	-63	6
OCCC1CN(Cc2nc(-c3ccccc3)cs2)CCN1C1CCCC1 (stereo not given)	1	-8	-2	-2
O=C(c1ccc(NS(=O)(=O)c2cccc([N+](=O)[O-])c2)cc1)N1CCCCCC1	6	-12	115*	-4
CC(=O)c1cccc(NC(=O)N2C3CCC2CC(NC(=O)C2CC2)C3)c1 (stereo not given)	0	-4	-3	0
COc1ccc(C(=O)NC(Oc2ccccc2)C(Cl)(Cl)Cl)cc1 (stereo not given)	12	-3	113*	-7
CC(C)(C)c1nnc(NS(=O)(=O)c2cc(Cl)ccc2Cl)s1	-2	7	24	1
COc1ccc(NC(=O)NCCCN2CCc3ccccc3C2)cc1	-2	-1	52*	2
Cn1c(SCC(=O)Nc2ccc3c(c2)OCCO3)nnc1C(F)(F)F	-1	-3	-5	-2
CCn1cc(S(=O)(=O)N2CCN(c3ccc(Cl)cc3)CC2)cn1	-1	-7	5	-4
Cc1ccc(/C(=N\O)c2oc3c(C)c4oc(=O)cc(C)c4cc3c2C)cc1	-1	9	11	0
CCN(CC)c1ccc2cc(-c3nc(-c4ccc(OC)cc4)cs3)c(=O)oc2c1	338*	.	-404	.
Nc1nnnn1/N=C/c1cc(Cl)cc(Cl)c1O	138*	-45	-108	32*
O=C(Nc1ccc(NS(=O)(=O)c2ccccc2)cc1)c1ccccc1Cl	-3	-10	1	3
C=CCn1c(O)c(C(CC)=NCCN2CCOCC2)c(=O)[nH]c1=O	-1	-3	4	3
COc1ccc(N=Nc2nc3cc(Br)c(Br)cc3n2C)c(OC)c1	41	-42	-34	47*
O=C(O)c1cccc(N/C(=N\S(=O)(=O)c2ccccc2)c2ccccc2)c1	10	-5	84*	7
CCCCOc1ccccc1C1C(C(=O)OC)=CN(CC)C=C1C(=O)OC	0	-1	59*	-3
Cc1cc(N2CCN(S(=O)(=O)c3ccc(Cl)cc3)CC2)c2ccccc2n1	0	-1	62*	0
CC(C)CC1C(C#N)=C(N)SC(N)=C1C#N	50*	-37	-56	42*
SMILES	CRFBP-R2 agonist	Cardiac RTF inh	CRFR2-BP antag	RTF Ca sens act
O=S(=O)(NC1CCCCCCC1)c1ccc(F)cc1	-1	.	-9	.
C#CCOCCOCCOCCNc1nc(N2CCN(C(=O)CCCCCCCCCCNC(=O)[C@H](CCCCN)n3cc(CCO)nn3)CC2)nc(N2CCN(C(=O)CCCCCCCCCCNC(=O)[C@H](CCCN=C(N)N)n3cc(C[C@@H](C)CC)nn3)CC2)n1	18	3	-43	5
Cc1noc(C)c1CSCc1ccc(Cl)cc1	-3	.	76*	.
O=[N+]([O-])c1ccc(O)c(-c2cc(C(F)(F)F)nc(-c3ccccc3)n2)c1	62*	-5	59*	1
CCN1C(=O)/C(=C/C=C2/SCCN2C)SC1=S	59*	-128	-18	136*
CCSc1nnc(NC(=O)C(CC)(C(F)(F)F)C(F)(F)F)s1	31	-15	56*	7
CS(=O)(=O)N1CCC(Oc2ccccc2C(=O)N2CCNC(=O)C2)CC1	0	-4	5	3
